# IMPase Li inh: membrane-permeable IMPase blocker, potentiated with lithium; Potency, µM (top dose mostly 59.4 µM), inactives show at the top dose activity, negative = IMPase inhibition, hits mostly inhibitors; 210,000 compounds, 0.35% hits; AID 1457; CHO-M1 cells, IP1 TR-FRET (IP-One), carbachol + lithium;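 further: IP1 builds up when IMPase is blocked and the TR-FRET signal falls; plate controls were basal vehicle for no effect and high inhibitor control for full effect; nearly all actives have a fitted effect of over 50% in size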
#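 CHO cells stably expressing M1 receptor (2000/well) were cultured 16–30 h, then exposed to compounds with a small lithium addition for 30 min at 37C. IP1 was measured by TR-FRET competition; AC50 from Hill fits.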
# LMNA splice mod: modulators of lamin A splicing | Potency, µM (series often up to 46.1 µM), for the others: top-dose ratio change, negative = inhibition, actives largely listed as inhibitors | 200,000 compounds, 0.01% hits | HeLa LMNA splicing GFP/RFP minigene ratio, 48 h; active means well fitted inhibition curve with a large enough effect in the signal ratio, with a control signal flat, not every such curve was filed as active; inconclusive means small, poorly fitted or top-dose-only effect, or effect the other way, or a change in a side signal; the % refers to the signal ratio
#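 S3 HeLa stable clones carrying a lamin A-EGFP splicing minigene plus DsRed2 were seeded at 600 cells/well in Opti-MEM with 2% FBS, pin-dosed and incubated 48 h at 37°C. Acumen cytometry (488 nm) gave the GFP/RFP total-intensity ratio.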
# HPGD block: blocks human HPGD enzyme activity. AID 894. P15428. 150,000 compounds, 4.3% hits. Potency, µM, for the others: at the highest dose activity change, negative = inhibition, actives largely listed as inhibitors. purified HPGD, NADH fluorescence kinetic, PGE2 substrate; active means well fitted inhibition curve with a large enough effect, not every such curve was filed as active; inconclusive means small, poorly fitted or top-dose-only effect, or another doubt; inactive means no such curve, though single readings can be large or run the other way
# Target sequence (P15428 whole entry, looked up): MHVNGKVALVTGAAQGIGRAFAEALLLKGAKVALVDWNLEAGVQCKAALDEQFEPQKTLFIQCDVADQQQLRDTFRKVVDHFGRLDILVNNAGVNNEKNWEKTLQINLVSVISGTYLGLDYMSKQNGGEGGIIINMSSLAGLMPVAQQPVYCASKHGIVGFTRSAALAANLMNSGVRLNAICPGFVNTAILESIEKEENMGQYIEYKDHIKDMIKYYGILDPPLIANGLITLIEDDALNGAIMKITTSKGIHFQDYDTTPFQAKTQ
#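 20 nM HPGD preincubated 15 min at room temperature with compound in 50 mM Tris-HCl pH 8, 0.01% Tween 20. Started with 1 mM NAD+ and 30 uM prostaglandin E2; NADH fluorescence (360/450 nm) read 5 times over 30-s intervals, last minus first.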
# KinaseGlo FLuc: blocks Kinase-Glo luciferase, a counter-screen artifact; 200,000 compounds, 0.28% hits; AID 1379; Kinase-Glo luciferase, ATP luminescence, 8 min; Potency, µM (series often up to 38.3 µM), without a hit: at the highest dose activity change, negative = inhibition, most hits filed as inhibitors; Q27757; further: nearly all actives have a fitted effect of over 60% in size
#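 Inhibition of Kinase-Glo luciferase light generation was assessed at 10 uM ATP in pH 7.2 imidazole buffer, with luminescence measured after eight minutes at ambient temperature.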
# ALDH1A1 block: inhibitors of human aldehyde dehydrogenase 1A1 | Purified ALDH1A1, NADH fluorescence, propionaldehyde substrate | Potency, µM (doses to about 75.3 µM), inactives show at the top dose activity, negative = inhibition, most hits filed as inhibitors | 220,000 compounds, 7.3% hits; active means well fitted inhibition curve with a large enough effect, not every such curve was filed as active; inconclusive means small, poorly fitted or top-dose-only effect, or another doubt; inactive means no such curve, though single readings can be large or run the other way;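 further: plate controls were no enzyme wells and a reference inhibitor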
# Target sequence (P00352 whole entry, looked up): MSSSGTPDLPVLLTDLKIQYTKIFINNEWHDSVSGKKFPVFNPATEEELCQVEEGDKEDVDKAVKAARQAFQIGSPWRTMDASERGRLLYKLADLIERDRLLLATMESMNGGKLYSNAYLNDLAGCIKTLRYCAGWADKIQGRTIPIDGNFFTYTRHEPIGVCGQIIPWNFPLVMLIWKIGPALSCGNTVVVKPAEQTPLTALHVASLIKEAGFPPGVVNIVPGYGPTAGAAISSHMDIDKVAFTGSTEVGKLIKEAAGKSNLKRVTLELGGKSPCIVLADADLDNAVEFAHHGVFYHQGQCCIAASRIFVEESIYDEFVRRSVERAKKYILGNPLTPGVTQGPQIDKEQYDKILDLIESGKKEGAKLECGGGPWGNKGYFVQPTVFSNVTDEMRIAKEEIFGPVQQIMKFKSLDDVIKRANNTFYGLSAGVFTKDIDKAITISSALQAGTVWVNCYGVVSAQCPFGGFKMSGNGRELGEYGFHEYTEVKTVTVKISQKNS
# Numbers without * were called inactive; u = inconclusive; x = no result given; [ ] = another dose, or the depositor's remark. A selection: hits, their analogues and other compounds. The true share with any hit is near 9%. Unless noted, the call rests on the fitted dose curve; in most records, active means well fitted curve in the direction sought with a large enough effect; inconclusive means small, poorly fitted or top-dose-only effect, or another doubt; inactive means no such curve, though single readings can be large; an effect the other way counts as inactive or inconclusive. Unless noted, on the % scale 0 is the no-effect control and ±100 the full control effect; potency means the concentration at half of the fitted maximal effect.
SMILES,IMPase Li inh,LMNA splice mod,HPGD block,KinaseGlo FLuc,ALDH1A1 block
CCC(=O)Nc1ccc(S(=O)(=O)NCc2cccn2Cc2cccc(C)c2)cc1,x,-2.0%[46 µM],x,x,x
O=C(O)c1cccc(N2C(=O)c3cccc(Oc4ccc(Cl)cc4)c3C2=O)c1,1.2%,-3.9%,25.1µM*,-3.1%,10.7%
COc1ccc(C(C)=O)cc1COC(=O)c1cc(C)nc2ccccc12,14.5%,u,x,0.3%,8.91µM*
Cc1cccc2c1N(C)C(=O)C2=O,6.0%,x,x,-3.4%,1.78µM*
O=C(O)/C=C/C(=O)Nc1ccc(OC(F)(F)Cl)cc1,-0.8%,u,x,0.6%,25.1µM*
CCOC(=O)C(C)Oc1c(C(=O)OC)sc2ncccc12 (centres undefined),7.1%,x,x,-1.9%,-4.1%
CC(Cl)C(=O)c1ccc2c(c1)CCN2C(=O)C1CC1 (centres undefined),-3.4%,x,x,10.3%,1.41µM*
COc1ccc2c(C=O)c[nH]c2c1,9.4%,-12.0%,-12.5%,-4.0%,6.31µM*
Cc1ccc(C(=O)OCC(=O)c2cc(C)n(CC3CCCO3)c2C)cc1 (centres undefined),9.8%,-12.9%[46 µM],x,-3.6%,-6.0%
COc1cc(COc2cc(N)c(Cl)cc2C(=O)CCC2CCN(CCNS(C)(=O)=O)CC2)cc(OC)c1,-28.7%,x,-2.0%,-0.7%,-11.8%
O=C(C1COc2ccccc2O1)N1CCN(c2nc3c(F)cccc3s2)CC1 (centres undefined),x,-1.3%[46 µM],x,x,x
CC(C(=O)N1CCCCCC1)c1ccc([N+](=O)[O-])cc1 (centres undefined),7.5%,x,x,x,-4.0%
CCC1(C)Cc2nc3sc(C(=O)O)c(N)c3cc2CO1 (centres undefined),4.9%,-5.2%,-18.5%,-1.6%,22.4µM*
NC(=S)Nc1cccc2[nH]ccc12,0.5%,x,x,-0.5%,0.0%
COCCN(C(=O)CSc1nnc(-c2ccccc2C)n1C)c1c(N)n(Cc2ccccc2)c(=O)[nH]c1=O,-1.4%,x,x,-3.2%,5.1%
CCN(CC)S(=O)(=O)c1ccc(N2CCOCC2)c(NC(=O)c2ccc(C#N)cc2)c1,7.1%,x,x,1.8%,20µM*
CCOCCCNC(=O)/C(C#N)=C/c1cc(OC)c(O)c([N+](=O)[O-])c1,15.5%,x,x,0.7%,12.6µM*
COc1ccc(CNC(=O)c2ccc3c(c2)N(Cc2ccccc2C)C(=O)c2ccccc2S3=O)cc1 (centres undefined),x,3.3%[46 µM],x,x,x
CC(=O)OC1c2ccccc2C(=O)N1Cc1ccccc1Cl (centres undefined),22.9%[38.3 µM],-7.4%,17.8µM*,3.0%,u
CNC(=O)NC(=O)CSc1nc(-c2cccs2)c(C#N)c(=O)[nH]1,5.01µM*,u,x,-4.9%,-0.7%
O=C(c1cccc(F)c1)N1CCC2(CC1)CN(Cc1ccccc1)C2,19.2%,x,-3.5%,-2.8%,3.0%
Cc1cccnc1NC(=O)Cn1nc(-c2ccccc2)oc1=S,-4.1%,-0.6%,-18.1%,1.0%,-14.2%
CCC(C)(C)NC(=O)C(c1cccn1C)N(C(=O)Cn1nnc2ccccc21)c1ccc(OC)cc1OC (centres undefined),9.8%,-8.0%,-1.2%,-4.2%,11.2µM*
CN(C)c1ccc(C(CNS(=O)(=O)c2ccccc2)N2CCc3ccccc32)cc1 (centres undefined),x,-10.4%[46 µM],x,x,x
CCCNC(=O)Nc1ccc(C(F)(F)F)cc1,-3.7%,-0.6%[46 µM],x,4.1%,7.7%
SMILES,IMPase Li inh,LMNA splice mod,HPGD block,KinaseGlo FLuc,ALDH1A1 block
CC(C)(C)c1ccc2c(c1)C(=O)c1ccccc1C2=O,x,-5.5%,x,x,u
COCCNCC(=O)C12CC3CC(CC(C3)C1)C2,16.0%[38.3 µM],6.2%,-3.1%,-3.3%,10µM*
COc1ccc(CNC(=O)c2ccc(N3CCOCC3)c([N+](=O)[O-])c2)cc1,0.6%,x,x,-0.4%,2.8%
CCn1c(=O)cc(SCC(=O)NCc2ccco2)c2ccccc21,u,u,u,-2.7%,u
COc1ccc(-c2nc(C)c(CCNC(=O)c3ccc(F)c(F)c3)s2)cc1,x,-0.2%[46 µM],x,x,x
CCOC(=O)C1=C(C)N=C2c3ccccc3C(=O)C2C1c1ccc(Cl)cc1 (centres undefined),19.7%[38.3 µM],-0.6%,-5.8%,-3.5%,-9.5%
CC1CC2(CCCCC2)N2C(=O)C(=O)c3cccc1c32 (centres undefined),-16.2%[38.3 µM],4.5%,-8.0%,-2.2%,0.0447µM*
S=C(Nc1ccc(Cc2ccncc2)cc1)Nc1cccc(Cl)c1,0.4%,x,x,1.9%,u
CCn1c(O)c(N=NC(=O)CNC(=O)/C=C/c2ccco2)c2ccccc21,10.5%[38.3 µM],-17.6%,-23.2%,-1.0%,u
Cc1ccc(S(=O)(=O)/N=S(/c2ccccc2)C(C)C)cc1 (centres undefined),x,u,x,x,18.9µM*
Cc1ccc(-c2nnc(N3CCCCC3)c3ccccc23)cc1S(=O)(=O)N1CCN(C)CC1,-8.4%[38.3 µM],1.6%,-16.2%,-3.4%,6.0%
Cc1nn(CC(=O)NCc2ccc(C(=O)O)cc2)c(C)c1[N+](=O)[O-],1.9%,-2.1%[46 µM],x,2.0%,6.1%
CCCn1c(N)c(N(CCOC)C(=O)/C=C/c2cccc(Cl)c2)c(=O)[nH]c1=O,-2.7%,u,x,0.7%,3.9%
O=C(Nc1ccccc1)O/N=C/c1ccccc1Cl,39.4%[38.3 µM],6.5%,39.8µM*,-15.6%,u
O=C1CN(C(=O)CNC(=O)c2cccc(Cl)c2)c2ccccc2N1,-3.7%,-12.0%[46 µM],x,-2.8%,-0.5%
COc1cc(-c2cc(=O)c3c(O)c(OC)c(OC)c(O)c3o2)ccc1O,-1.0%,x,x,x,28.2µM*
CC1(C)CC2(CC(c3ccccc3F)c3ccc(O)c(O)c3O2)NC(=S)N1 (centres undefined),1.1%,-16.3%[46 µM],x,2.2%,u
O=C(CN(CCc1ccccc1)S(=O)(=O)c1ccc(Cl)cc1)N/N=C/c1ccc2c(c1)OCO2,3.5%,-13.3%,-9.3%,6.2%,u
O=C(CN1CCC(c2nc3ccccc3s2)CC1)NCc1cccs1,27.8%[38.3 µM],u,u,0.4%,6.31µM*
Cc1cc(C)c2c(-n3cccc3)c(C(=O)NNS(=O)(=O)c3ccc(Br)cc3)sc2n1,10.9%[38.3 µM],-2.6%,-4.1%,0.8%,0.0891µM*
COc1ccc(NC(=O)CSc2nc3nc(-c4cccs4)cc(C(F)(F)F)c3c(=O)[nH]2)c(OC)c1,1.5%,17.7%,-20.2%,-5.8%,-4.9%
Clc1ccc(/C=C/c2nc3ccccc3[nH]2)c(Cl)c1,-8.8%[38.3 µM],u,u,7.08µM*,u
CCOC(=O)C1CCCN(CC(=O)Nc2cc(C)cc(C)c2)C1 (centres undefined),-0.8%,9.1%[9.22 µM],x,-3.1%,2.9%
COc1ccc2cc(CN(Cc3ccco3)Cc3nnnn3C3CCCCC3)c(=O)[nH]c2c1,-2.1%[38.3 µM],u,-10.8%,0.8%,7.94µM*
COc1ccc(NC(=S)N2CCCC2)c(OC)c1,9.6%,11.2%[46 µM],x,0.2%,9.3%
CCOCCCNc1nc(=S)[nH]c2cc(OC)c(OC)cc12,-13.6%[38.3 µM],u,-6.3%,-5.7%,6.3%
